Among all 290,000 compounds or so, about 27,000 (9.3%) were called active. Rule as the data show it: active = inhibition mostly above about 28% (no sharp cut-off); inactive = mostly below about 43%. The list comes from a sample in which actives are over-represented; it also holds similar structures and randomly drawn compounds.
test: A qHTS for Small Molecule Inhibitors of Shiga Toxin; details: Vero cells, Shiga toxin protein synthesis inhibition reporter; at 38.7 µM, stronger effect = higher value; also: 0% is about no effect

| Structure (SMILES) | inhibition |
| --- | --- |
| COc1cc2cc(C(=O)N/N=C/c3cccc(OC)c3OC)[nH]c2cc1OC | 3.08% (inactive) |
| COc1ccc(-c2cc(C(=O)NC(C(=O)O)C(C)C)c(C)o2)cc1OC (stereo unspecified) | 46.9% (inactive) |
| Cc1c(CC(=O)NCCCCCC(=O)O)c(=O)oc2cc3occ(-c4ccccc4)c3cc12 | -4.34% (inactive) |
| CCc1ccc(OCC(=O)OC(C)C(=O)NC2CC2)cc1 (stereo unspecified) | -3.01% (inactive) |
| COc1cc(CCC(=O)Nc2ccncc2Cl)cc(OC)c1OC | -2.22% (inactive) |
| COc1ccc(C(=O)CC(=O)C(=O)Nc2cc([N+](=O)[O-])ccc2OC)cc1 | -3.5% (inactive) |
| O=C(Nc1cccc([N+](=O)[O-])c1)c1ccc2c(c1)OCO2 | 58.7% (active) |
| CC(C)Oc1ccc(Oc2ccc(C(F)(F)F)cn2)cc1 | 1.31% (inactive) |
| Cc1cc(C)n(C(=O)CCNC(=O)c2ccccc2Cl)n1 | -4.34% (inactive) |
| Cc1n[nH]c(=O)n1-c1ccc(Oc2ccccc2)cc1 | 32% (active) |
| COc1ccc(CSc2nnnn2-c2ccc(C(=O)O)cc2)cc1 | -2.72% (inactive) |
| N#Cc1ccc(Cn2cc(C(=O)c3ccco3)c3ccccc32)cc1 | 92.3% (active) |
| CCCNC(=O)C(=O)Nc1cc2c3c(c1)CCC(=O)N3CCC2 | 5.83% (inactive) |
| Cn1c(NC(=O)c2ccccc2)nc2ccccc21 | 43.5% (active) |
| CCNC(=O)CCc1nc(-c2ccc(C)cc2)no1 | 34.3% (inactive) |
| O=C(Nc1nnc(Cc2ccccc2)s1)c1cnccn1 | -3.24% (inactive) |
| COc1ccc2[nH]c3nc(SCC(=O)NC4CC4)nnc3c2c1 | -7.63% (inactive) |
| O=C(NCCc1nnc2ccc(SCC(=O)N3CCOCC3)nn12)c1ccccc1 | -1.17% (inactive) |
| COCCCNC(=O)C1CC(=O)N(CCc2ccc(F)cc2)C1 (stereo unspecified) | -8.38% (inactive) |
| O=C(C[n+]1ccccc1)N/N=C/c1ccc(O)cc1 | 30.3% (inactive) |
| CC(=O)Nc1ccc(NC(=O)CSc2ncnc3c2cnn3Cc2ccccc2)cc1 | 3.21% (inactive) |
| O=C(NCc1ccc(F)cc1)C1CCN(C(=O)Nc2ccc(F)cc2)CC1 | -9.53% (inactive) |
| O=C(Nc1ccc2nccnc2c1)c1ccco1 | 98.5% (active) |
| CCN1CCN(CCNC(=O)c2ccc3c(c2)NC(=O)/C(=C\c2ccc(OC)c(OC)c2)S3)CC1 | -8.25% (inactive) |

| Structure (SMILES) | inhibition |
| --- | --- |
| Cc1ccccc1OC/C(O)=C(\C#N)c1nc2ccccc2[nH]1 | -10.2% (inactive) |
| NS(=O)(=O)c1cc(C(=O)NCCOc2ccccc2)c(Cl)cc1Cl | -6.15% (inactive) |
| CCCCNC(=O)N(O)C1N(/N=C/c2ccccc2O)C(=S)SC1(C)C (stereo unspecified) | 34.2% (active) |
| N#CCC(=O)NC1CCC(CC2CCC(NC(=O)CC#N)CC2)CC1 (stereo unspecified) | -8.84% (inactive) |
| O=C(c1cc2ccccc2o1)N1CCN(Cc2ccccc2)CC1 | 22.5% (inactive) |
| Cc1ccc(NS(=O)(=O)c2ccc(C(C)(C)C)cc2)cn1 | 1.36% (inactive) |
| Cc1cccc(N2C(=O)c3cccnc3C2=O)c1 | 23.8% (inactive) |
| CCOC(=O)C1CN(S(=O)(=O)c2ccc(OC)cc2)c2cc(Cl)ccc2O1 (stereo unspecified) | -12.8% (inactive) |
| CCCCCNC(=O)C1c2ccccc2Oc2ccccc21 | -12.3% (inactive) |
| O=C(NCC1CCCO1)/C(=C/c1ccc(Cl)cc1)NC(=O)c1ccccc1 (stereo unspecified) | -1.77% (inactive) |
| S=C1NC(c2ccccc2)=NCN1c1ccc(Br)cc1 | 29.2% (inactive) |
| CCc1ccc(NC(=O)CS(=O)CC(=O)N2CCN(c3ccccc3F)CC2)cc1 (stereo unspecified) | 9.39% (inactive) |
| CCOC(=O)c1ccccc1CN1C(=O)c2ccccc2S1(=O)=O | -3.65% (inactive) |
| COc1cccc2cc(C(=O)NCc3ccc(C)cc3)c(=N)oc12 | 15.9% (inactive) |
| O=C1C(=O)N(CCN2CCOCC2)C(c2cccc(Cl)c2)/C1=C(/O)c1ccc2c(c1)OCO2 (stereo unspecified) | -5.97% (inactive) |
| O=C(Nc1cccnc1)c1ccc2c(c1)OCO2 | 33% (active) |
| C=CCOc1ccc(/C=C/C(=O)OCC(=O)NC2CCCCCC2)cc1 | 1.6% (inactive) |
| Oc1ccc(Cl)cc1C1C=C(c2ccc3c(c2)OCO3)NC(c2c(F)cccc2Cl)N1 (stereo unspecified) | 68.7% (active) |
| CCOCCCNC(=O)c1cc2c(=O)n3ccccc3nc2s1 | 74.5% (active) |
| Cc1ccc(-c2csc(N3CCN(c4cc5c(cc4Cl)nc(-c4ccncc4)n5CCOCCO)CC3)n2)cc1 | -3.86% (inactive) |
| O=C(/C=C/c1cnc2ccccc2n1)NC1CCCCCC1 | 112% (active) |
| COc1ccc(CN(C)C(=O)CC(c2ccccc2)c2ccccc2)cc1 | 6.72% (inactive) |
| Cc1cc(Cl)ccc1OCc1nc(-c2ccncc2)no1 | 129% (active) |
| CC1CCCCN1C(=O)Cn1c(=O)oc2cc(S(=O)(=O)N3CCCCC3)ccc21 (stereo unspecified) | 12.7% (inactive) |

| Structure (SMILES) | inhibition |
| --- | --- |
| C/C(=N\NC(=O)c1nc(C)cc(C)n1)c1ccccc1 | 86.5% (active) |
| CC(C)=C(NC(=O)c1ccco1)C(=O)NCCc1nc2ccccc2[nH]1 | 7.12% (inactive) |
| O=C(Nc1nnc(S(=O)(=O)N2CCCCCC2)s1)c1cccc(Br)c1 | -2.66% (inactive) |
| O=C(COc1ccccc1)Nc1ccc(C(=O)N2CCCC2)cc1 | 9.15% (inactive) |
| O=C(NCc1cccnc1)C(=O)Nc1nc(-c2ccccc2)cs1 | 98% (active) |
| COc1ccc(-c2cc(=O)c3c(O)cc(O[C@@H]4O[C@H](CO[C@@H]5O[C@@H](C)[C@H](O)[C@@H](O)[C@H]5O)[C@@H](O)[C@H](O)[C@H]4O)cc3o2)cc1O | -12.1% (inactive) |
| CCCc1nnc(SCC(=O)Nc2ccc(C(=O)OCC)cc2)o1 | 32.8% (inactive) |
| CC(=O)Nc1ccc(-c2csc(NC(=O)Nc3ccccc3)n2)cc1 | 42% (inactive) |
| Cc1cc(C(=O)N/N=C/c2ccccn2)c2ccccc2n1 | -6.51% (inactive) |
| O=C(NCCc1c[nH]c2ccccc12)C1CCN(Cc2ccc(Br)cc2)CC1 | -4.77% (inactive) |
| COc1ccc(-n2cnc3cc(NCc4ccco4)ccc32)cc1 | 66.3% (inactive) |
| CCOc1ccc2nc(N(CCN(C)C)C(=O)c3ccc4ccccc4c3)sc2c1 | 25.9% (inactive) |
| COC(=O)c1ccccc1NC(=O)C1CCN(C(=O)N2CCOc3ccccc32)CC1 | 8.07% (inactive) |
| Cc1ccc(/C(N)=N/OC(=O)COc2ccc(Cl)c(C)c2)cc1 | 21.4% (inactive) |
| O=C1CCC(C(=O)N2CCCCO2)CN1Cc1cccc(C(F)(F)F)c1 (stereo unspecified) | 29.5% (inactive) |
| Cc1ccc(S(=O)(=O)N2CCN(C(=O)CSc3cc(C)ccc3C)CC2)c(C)c1 | -13% (inactive) |
| CCn1ccnc1CNC(=O)CC1C(=O)NCCN1Cc1ccc(F)cc1Cl (stereo unspecified) | -5.69% (inactive) |
| O=c1c(-c2ccccc2)coc2cc(O)ccc12 | 93% (active) |
| CCCN1CCN(C(=O)CCCNC(=O)c2ccc(Cl)cc2)CC1 | -8.41% (inactive) |
| CCCn1c(=N)n(CC(=O)c2ccc(Cl)c(Cl)c2)c2ccccc21 | -3.46% (inactive) |
| CSCCC(NS(=O)(=O)c1ccccc1F)C(=O)N1CC=C(c2ccccc2)CC1 (stereo unspecified) | -9.3% (inactive) |
| COc1ccc(C2CC(c3ccccc3)=NN2C(=O)c2ccc(Cl)c([N+](=O)[O-])c2)cc1 (stereo unspecified) | -3.59% (inactive) |
| COc1ccc(-c2csc(NC(=O)COC(=O)c3ccc(Br)o3)n2)cc1 | 92.3% (active) |
| COC(=O)COc1ccc2c(=O)c(Oc3ccccc3Br)coc2c1 | -7.5% (inactive) |

| Structure (SMILES) | inhibition |
| --- | --- |
| COc1cc(/C=N/NC(=O)c2cc(C)n(-c3ccc(F)cc3)c2C)cc(OC)c1O | 43.1% (active) |
| Cc1[nH]c2ccc(C(=O)N3CCN(C)CC3)cc2c1C | 45.9% (active) |
| CCC(=O)Nc1ccc(C(=O)Nc2cc(C)on2)cc1 | 37.1% (inactive) |
| CCOc1ccc(N(C)Cc2cc(=O)oc3ccc(OC)cc23)cc1 | -26.5% (inactive) |
| CC(NS(=O)(=O)c1ccc(OCC(=O)N2CCCC2)cc1)c1ccccc1 (stereo unspecified) | -8.81% (inactive) |
| O=C(NCCC1=CCCCC1)C1CCN(Cc2cnn(-c3ccccc3)c2-n2cccc2)CC1 | 31% (inactive) |
| COc1ccc(N2C(=O)C(CC(=O)Nc3ccccc3)N(Cc3ccc(OC)c(OC)c3)C2=O)cc1 (stereo unspecified) | 40.7% (inactive) |
| CC(=O)OCC(NC(=O)C(Cc1ccccc1)NC(=O)OC(C)(C)C)C1OC(n2ccc(=O)[nH]c2=O)C(OC(C)=O)C1OC(C)=O (stereo unspecified) | 7.84% (inactive) |
| COc1cc(C(C)=O)ccc1OC(=O)CN1C(=O)c2ccccc2C1=O | -4.18% (inactive) |
| O=C(Nc1ccccc1)OCc1cc(-c2ccc(Cl)cc2)on1 | -25% (inactive) |
| CC(=O)N1CCN(c2ccccc2NC(=S)NC(=O)c2cc3ccccc3o2)CC1 | -6.04% (inactive) |
| CCOC(=O)C1=C(c2ccccc2)NC(=S)NC1c1ccc(Cl)cc1 (stereo unspecified) | -13.4% (inactive) |
| CN(C(=O)CCNC(=O)Cn1ccc2ccccc2c1=O)c1ccc(Br)cc1 | -19.7% (inactive) |
| CC(C)c1ccc(NC(=O)C2CCCN(S(=O)(=O)c3cccnc3)C2)cc1 (stereo unspecified) | -4.38% (inactive) |
| Cn1c(CCc2ccccc2)nnc1SCC(N)=O | -2.98% (inactive) |
| O=C(Nc1ccccc1)Nc1ccc(C(F)(F)F)cn1 | 53% (active) |
| COC(=O)c1sccc1NC(=O)c1csc2c1CCCC2 | 92.6% (inactive) |
| CCc1ccc(NC(=O)CN2C(=O)CSC2=O)cc1 | 53.9% (active) |
| O=C(CCC(=O)Nc1ccccc1)N/N=C/c1ccccc1F | 144% (active) |
| Cc1nnc(SCC(=O)Nc2ccc(S(=O)(=O)Nc3ccc(Cl)nn3)cc2)s1 | -5.8% (inactive) |
| CCOc1ccc(C(C(=O)NCCOC)N(CCOC)C(=O)CCC(=O)Nc2ccccn2)cc1 (stereo unspecified) | -13.1% (inactive) |
| CSc1ncccc1C(=O)Nc1ccc(C)cn1 | 34% (inactive) |
| CCOC(=O)c1cc(OC(=O)c2ccccc2Cl)n(-c2ccccc2)n1 | 35.8% (inactive) |
| CCN1/C(=C/c2ccc3ccc(C)cc3[n+]2CC)Sc2ccccc21 | 5.47% (inactive) |

Reference: PubChem BioAssay AID2315 (National Center for Advancing Translational Sciences (NCATS), 2010)
